# Data published in ChEMBL document CHEMBL3988442, “University of Dundee, Small-Polar-MMV Screening Library” (2021).
# About 1,000 (1.4%) of roughly 69,000 compounds showed an effect of 50% or more. The entries come from a sample that favours strong results as a whole.
# Tested on: Leishmania donovani
# Test: Leishmania intramacrophage assay
# Assay type: functional, organism-based
# Set-up: scale not given: in the data most compounds retested in dose-response had high values
structure (smiles),measurement,setting,value
CCc1noc(C)c1C(=O)N(C)Cc1ncc(C)c(OC)c1C,Percent Effect,"30 µM, 30.03 µM",17.33%
CN(CCCC#N)C1CCCN(Cc2noc(C3CC3)n2)C1 (configuration not stated),Percent Effect,"30 µM, 30.03 µM",35.66%
Cc1cccnc1CC(C)N(C)C(=O)c1cccs1 (configuration not stated),Percent Effect,"30.3 µM, […]",22.03%
CNC(=O)c1cnc(/C=C/c2cc(OC)c(O)c(OC)c2)s1,Percent Effect,"30.3 µM, […]",3.705%
CCn1cc(NC(=O)C(C)n2ncc(Cl)c2C)c(C(=O)NCC(C)C)n1 (configuration not stated),Percent Effect,"30.3 µM, […]",23.51%
CC(Oc1ccc2c(c1)OCO2)C(=O)N1CCC(N2CCCC2)CC1 (configuration not stated),Percent Effect,"30.3 µM, […]",30.73%
CCN(Cc1nonc1C)C(=O)c1ccc(Br)o1,Percent Effect,"30.3 µM, […]",25.68%
O=C(O)C(F)(F)F.O=C1[C@H]2CN(CC3CCOCC3)C[C@H]2CN1Cc1cccc(F)c1,Percent Effect,"30.3 µM, […]",2.876%
CN1CCC2(CCCN(c3nccc(C(F)(F)F)n3)C2)CC1.O=C(O)C(F)(F)F,Percent Effect,"30.3 µM, […]",21.14%
CC(C)N1CCC2(CCCN(c3nccc(C(F)(F)F)n3)C2)CC1.O=C(O)C(F)(F)F,Percent Effect,"30.3 µM, […]",54.65%
O=C(O)C(F)(F)F.O=C(O)C(F)(F)F.c1cnc(N2CCCC3(CCN(c4ncccn4)C3)C2)nc1 (configuration not stated),Percent Effect,"30.3 µM, […]",12.64%
O=C(c1ccccc1OCC1CC1)N1CCCC(n2ccnc2)C1 (configuration not stated),Percent Effect,"30 µM, 30.03 µM",5.028%
Cc1cc(C)n(C2=NC(NCCC(C)C)c3c(sc4c3CCCC4)N2)n1 (configuration not stated),Percent Effect,"30.3 µM, […]",29.71%
Cc1cc(C)n(-c2nc(NCCCO)c3c4c(sc3n2)CCCC4)n1,Percent Effect,"30.3 µM, […]",97.76%
Cc1nc(CN2CCCC2C(=O)OCc2ccccc2)oc1C (configuration not stated),Percent Effect,"30.3 µM, […]",0.6047%
Fc1ccc(-c2noc(CN3CCC(c4cc[nH]n4)CC3)n2)cc1,Percent Effect,"30.3 µM, […]",54.52%
c1cc(C2CCN(Cc3nc(C4CC4)no3)CC2)[nH]n1,Percent Effect,"30.3 µM, […]",12.31%
CC1COCCN1Cc1nc(-c2ccc(F)cc2)no1 (configuration not stated),Percent Effect,30 µM,12.83%
Cc1ccccc1-c1noc(CN2CCC(c3ccn[nH]3)CC2)n1,Percent Effect,"30.3 µM, […]",-17.93%
Cc1cccc(-c2noc(CN3CCC(c4ccn[nH]4)CC3)n2)c1,Percent Effect,"30.3 µM, […]",43.8%
c1ccc(-c2cc(CN3CCC(c4ccn[nH]4)CC3)on2)cc1,Percent Effect,"30 µM, 30.03 µM",56.61%
c1ccc(-c2noc(CN3CCC(c4ccn[nH]4)CC3)n2)cc1,Percent Effect,"30 µM, 30.03 µM",52.27%
O=C1NCCN1C1CCN(Cc2nc(-c3ccc(F)cc3)no2)CC1,Percent Effect,30 µM,36.95%
Cc1ccc(-c2noc(CN3CCC(c4ccn[nH]4)CC3)n2)cc1,Percent Effect,"30.3 µM, […]",12.54%
CC(C)c1cc(C(=O)NCCc2nc(-c3ccncc3)n[nH]2)[nH]n1,Percent Effect,"30.3 µM, […]",-0.4105%
Cc1cc(SC(C)(C)C)ccc1NC(C)C(=O)NC(N)=O (configuration not stated),Percent Effect,"30.3 µM, […]",-16.97%
Cc1nc(C2CCCC2)sc1C(N)=O,Percent Effect,"30.3 µM, […]",-15.57%
Cc1cnn(CC2CCCN2c2ncnc3ccsc23)c1 (configuration not stated),Percent Effect,30 µM,46.26%
CCCNC(=O)COc1cccc(-c2nc(C(C)C)no2)c1,Percent Effect,"30.3 µM, […]",13.17%
CCC(Nc1nc(CCN)nc2ccccc12)c1cccs1 (configuration not stated),Percent Effect,"30.3 µM, […]",67.47%
CCC(Nc1nc(CCN)nc2ccccc12)c1cc(C)ccn1 (configuration not stated),Percent Effect,"30.3 µM, […]",19.32%
NCCc1nc(N[C@@H](CO)c2ccccc2)c2ccccc2n1,Percent Effect,"30.3 µM, […]",7.922%
CC1c2ncc(Cn3cccn3)n2CCN1S(=O)(=O)C1CC1 (configuration not stated),Percent Effect,"30.3 µM, […]",4.524%
Cc1ccc2oc(CN3CCC(C(=O)O)(n4ccnc4)CC3)c(C)c2c1,Percent Effect,"30.3 µM, […]",21.21%
CN(C)C[C@@H]1C[C@@H]2CN(Cc3nccn3C)CC[C@@H]2N1CC1CC1,Percent Effect,"30.3 µM, […]",27%
CC(C)C(=O)N1CCN(c2ncnc3cc4c(cc23)OCCO4)CC1,Percent Effect,"30.3 µM, […]",56.87%
CCC(=O)N1CCN(c2ncnc3cc4c(cc23)OCCO4)CC1,Percent Effect,"30.3 µM, […]",-95.64%
CC(=O)N1CCN(c2ncnc3cc4c(cc23)OCCO4)CC1,Percent Effect,"30.3 µM, […]",39.4%
COc1cc2cc(C(=O)N[C@@H](C)C(=O)O)n(C)c2c(OC)c1OC,Percent Effect,"30 µM, 30.03 µM",2.156%
O=C(c1cccnc1)N1CCc2onc(CN3CCCC3)c2C1,Percent Effect,"30.3 µM, […]",14.82%
Cc1nnc2n1CCN(CC(O)CN1CCC(C)CC1)C2 (configuration not stated),Percent Effect,"30.3 µM, […]",33.92%
CCC(CN1CCCC1)n1cncc1-c1cnn(-c2ccc(F)cc2)c1.Cl (configuration not stated),Percent Effect,"30.3 µM, […]",14.1%
COc1c(C)cnc(CN(C)C2CCN(C3CCOCC3)CC2)c1C,Percent Effect,"30.3 µM, […]",38.73%
COc1c(C)cnc(CN(C)C2CCCCC2)c1C,Percent Effect,"30.3 µM, […]",77.94%
COc1c(C)cnc(CN(C)C2CCOC3(CCOCC3)C2)c1C (configuration not stated),Percent Effect,"30.3 µM, […]",5.753%
CC(Cn1cccn1)C(=O)N1CCCN(Cc2cscn2)CC1 (configuration not stated),Percent Effect,"30.3 µM, […]",10.45%
O=C(c1cccs1)N1CCc2c(nc(N3CCCC3)[nH]c2=O)C1,Percent Effect,"30.3 µM, […]",-25.29%
CN(C)C(=O)C1CCN(Cn2nc(-c3ccc(F)cc3)oc2=O)CC1,Percent Effect,30 µM,-5.064%
c1cnnc(N2CCCC(NCc3nc(-c4ccsc4)no3)C2)c1 (configuration not stated),Percent Effect,"30.3 µM, […]",12.92%
CC(NCc1ccncc1)c1ccc(N2CCN(C)CC2)c(F)c1.Cl (configuration not stated),Percent Effect,"30.3 µM, […]",-0.6983%
CC(NCc1cnc(N2CCN(C)CC2)nc1)c1ccc(F)cc1 (configuration not stated),Percent Effect,"30.3 µM, […]",58.55%
CN1CCN(c2ncc(CNCCCc3cccc(F)c3)cn2)CC1,Percent Effect,"30.3 µM, […]",20.79%
Cn1ccnc1CNC1CCCOc2c1ccc1ccccc21 (configuration not stated),Percent Effect,"30.3 µM, […]",20.1%
Cc1ccc2c(c1)OCCCC2NCc1nccn1CC(C)C (configuration not stated),Percent Effect,"30.3 µM, […]",9.865%
Cc1ccc2c(c1)C(NCc1nccn1Cc1ccccc1)CCCO2 (configuration not stated),Percent Effect,"30.3 µM, […]",23.59%
Cc1cccc2c1OCCCC2NCc1nccn1Cc1ccccc1 (configuration not stated),Percent Effect,"30.3 µM, […]",82.89%
c1ccc(Cn2ccnc2CNC2CCCOc3ccccc32)cc1 (configuration not stated),Percent Effect,"30.3 µM, […]",4.41%
Cc1ccc2c(c1)OCCCC2NCc1nccn1Cc1ccccc1 (configuration not stated),Percent Effect,"30.3 µM, […]",50.6%
Cc1noc([C@@]23CCO[C@@H]2CCN(C(=O)CCC(C)C)C3)n1,Percent Effect,"30.3 µM, […]",-4.868%
COCCN(CCC#N)S(=O)(=O)c1ccc(F)cc1Cl,Percent Effect,"30.3 µM, […]",-7.04%
Cc1nc(CNC(=O)Cn2nc(-c3ccc(F)cc3)oc2=O)cs1,Percent Effect,"30 µM, 30.03 µM",-4.773%
COc1ccc(-c2cn(CCSc3ncn[nH]3)nn2)cn1,Percent Effect,"30.3 µM, […]",35.9%
Cc1nn(C)c(C)c1CN(C(=O)c1cc(Cl)c[nH]c1=O)C(C)C,Percent Effect,"30.3 µM, […]",14.01%
Cc1ncc2c(n1)CCCC2NC(=O)c1ccc(Cn2cccn2)cc1 (configuration not stated),Percent Effect,"30.3 µM, […]",26.01%
Cc1nn(CC(F)F)c2c1c(C(F)F)cc(=O)n2CC(=O)O,Percent Effect,"30.3 µM, […]",-4.895%
COC(=O)Cn1c(=O)cc(C(F)F)c2c(C)nn(CC(F)F)c21,Percent Effect,"30.3 µM, […]",51.48%
CCCn1nc(C)c2c(C(F)F)cc(=O)n(CC(=O)O)c21,Percent Effect,"30.3 µM, […]",18.18%
